# Assay results published in PubChem BioAssay AID939 (National Center for Advancing Translational Sciences (NCATS), 2007).
# Results filed as inconclusive are left out. Calls of active or inactive are those of the source. Calls come from the whole dose curve; as a rule, active = well fitted activation curve with a large enough effect in the main read-out, with a control signal flat; inconclusive = small, poorly fitted or top-dose-only effect, or effect the other way, or a change in a side signal; inactive = no such curve, though single readings can be large or run the other way.
# Experiments:
# [1] = Confirmation Concentration-Response Assay for Agonists of the Thyroid Stimulating Hormone Receptor; conditions: HEK293 TSHR-CNG cells, membrane potential dye, cAMP; measured here: parental HEK293 counter-screen max; for activation: % of control where 0% means no effect
# Source text: (§1) NIH Chemical Genomics Center [NCGC] NIH Molecular Libraries Screening Centers Network [MLSCN] MLSCN Grant: 1 X01 MH080680-01 PI Name: Dr. Marvin Gershengorn, NIH NCGC Assay Overview: Thyroid Stimulating Hormone Receptor TSH is an alpha/beta heterodimeric glycoprotein hormone secreted from the anterior pituitary gland which belongs to the glycoprotein hormone family. The actions of TSH are mediated by a seven-transmembrane receptor, which upon TSH binding couples preferentially to the G-alpha (s) protein (Gs), resulting in activation of adenylate cyclase and increase in cyclic adenosine 3', 5' monophosphate (cAMP). The TSH receptor (THSR) is mainly expressed in thyroid follicular cells and regulates their growth and function. Recombinant TSH is used to activate TSHR in patients with thyroid cancer receiving thyroid hormone suppression therapy and to screen for residual tumor after surgery, but it is expensive and must be administered intramuscularly. An orally active small molecule TSHR agonist would serve as an invaluable research tool for studying TSHR pharmacology and physiology, and would have multiple advantages in therapeutic settings. However, no selective small molecule agonist of the TSH receptor exists, and no small molecule screen for TSHR agonists has ever been reported. This cell based assay utilized a cyclic nucleotide gated ion channel (CNG) as a biosensor for cAMP induction by potential TSHR agonists. TSHR cell line HEK 293 cells stably expressing the TSHR as well as a modified CNG were purchased from BD biosciences. Stimulation of cAMP production causes the CNG to open and subsequent membrane depolarization to occur. A fluorescent membrane potential dye (BD biosciences) was utilized to detect cAMP stimulation in TSHR cells. The cells were maintained in DMEM medium (Invitrogen) containing 10 % FBS (Hyclone), 100 units/ml Penicillin, 100 ug/ml Streptomycin (Invitrogen), and 250 ug/ml Geneticin (Invitrogen) and 1 ug/ml Puromycin (Invitrogen) at 37C in 5% CO2. HEK 293 cells expressing CNG but without TSHR (parental cells) were used in concert to control for compounds signaling through endogenous receptors and targets of HEK 293 cells.
# (§2) NCGC Assay Protocol Summary: High Throughput Screening. Freshly passaged cells (TSHR or parental) were dispensed into 1536-well assay plates at 4 ul/well in DMEM containing phenol red (Invitrogen), 10% FCS (Hyclone), and 100 units/ml Penicillin, 100 ug/ml Streptomycin (Invitrogen) and incubated at 37 C with 5% CO2 for 20 to 36 hrs before the robotic screening. The screen was initiated by addition of 4 ul/well membrane potential dye containing 100 uM RO 20-1724 (Sigma Aldrich), followed by 60 min incubation at room temperature to allow for dye equilibration across the cell membrane. 23 nl/well compound or control was then added to the assay plates, which were incubated for additional 30 min before reading a Envision fluorescence plate reader (Perkin Elmer) in bottom-read mode for fluorescence intensity (emission at 590 nm). Keywords: Thyroid-stimulating hormone TSH, TSHR, TSHR agonist, quantitative high throughput screening, qHTS, HTS, probe identification, CNG, cAMP, cyclic nucleotide gated ion channel PubChem
# [2] = biological target: Thyrotropin receptor (Homo sapiens) (UniProt P16473); assay: as above; conditions: HEK293 TSHR-CNG cells, membrane potential dye, cAMP; series mostly up to 25.6 µM
# Source text: as §1, §2
# Potency is the fitted concentration of half-maximal effect.
# Sequence of Thyrotropin receptor (Homo sapiens) (P16473 whole entry, looked up): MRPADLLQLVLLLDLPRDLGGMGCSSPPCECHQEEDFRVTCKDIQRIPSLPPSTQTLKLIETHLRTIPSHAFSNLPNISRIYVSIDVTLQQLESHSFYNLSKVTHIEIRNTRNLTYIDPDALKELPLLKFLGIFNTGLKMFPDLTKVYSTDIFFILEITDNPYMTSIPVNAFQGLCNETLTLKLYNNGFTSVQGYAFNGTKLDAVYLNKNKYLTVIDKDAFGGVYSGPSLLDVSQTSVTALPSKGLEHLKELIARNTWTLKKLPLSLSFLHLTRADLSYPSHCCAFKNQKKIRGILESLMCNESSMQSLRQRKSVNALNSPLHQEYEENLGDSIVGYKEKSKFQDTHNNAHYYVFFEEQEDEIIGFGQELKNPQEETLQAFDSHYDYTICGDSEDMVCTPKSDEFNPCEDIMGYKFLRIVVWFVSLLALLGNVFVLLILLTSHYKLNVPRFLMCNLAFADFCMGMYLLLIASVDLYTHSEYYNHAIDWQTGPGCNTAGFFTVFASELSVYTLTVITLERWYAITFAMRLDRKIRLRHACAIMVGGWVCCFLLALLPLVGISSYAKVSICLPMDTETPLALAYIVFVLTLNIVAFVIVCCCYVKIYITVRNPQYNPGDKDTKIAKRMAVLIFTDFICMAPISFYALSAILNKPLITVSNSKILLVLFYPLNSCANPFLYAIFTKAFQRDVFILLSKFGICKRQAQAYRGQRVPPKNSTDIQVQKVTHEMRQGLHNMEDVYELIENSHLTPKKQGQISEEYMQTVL
Structure (SMILES),max response [1],Potency [2]
O=c1[nH]c(=O)n(Cc2ccco2)c(O)c1C=NC1CC1,5.23%,inactive
O=C(Nc1nc2ccccc2n1CCN1CCCC1)c1ccc(Cl)cc1,-11%,inactive
CN(C)c1ccc(CN2CC=C(c3ccc(F)cc3)CC2)cc1,5.57%,inactive
C=CCN1C(=O)C2(C(C(=O)OCC)=C(N)Oc3c2c(=O)oc2ccccc32)c2ccccc21 (centres undefined),-4.89%,5.01 µM (active)
CCn1c(C)c(C(=O)O)c2cc(OC)ccc21,6.15%,inactive
CCC(=NCC1CCCO1)c1c(O)n(Cc2ccccc2)c(=O)[nH]c1=O (centres undefined),5.62%,inactive
CCOC(=O)C1=C(C)OC(N)=C(C(=O)OC)C12C(=O)Nc1ccc(Br)cc12 (centres undefined),-4.55%,inactive
